Compound activity: PubChem BioAssay, several laboratories
Rows were chosen to be rich in hits. Some 27% of all compounds tested hit in one or more screens of this group.
CYP2C19 activ: cytochrome P450 2C19 (human) activation | P33261 | recombinant CYP2C19, luciferin-H EGE luminescence; stronger effect = higher value; 0 = fully inhibited enzyme, 1 = untreated enzyme | activation factor at 5 µM | 96,000 tested, under 10 active | AID 1025;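 active = activation factor of at least 2 at 5 µM in the primary screen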;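 note: 0 = wells with 2.5 mM tranylcypromine and 1 = vehicle-only wells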
sEH act: activators of human soluble epoxide hydrolase; activation, % at 2 µM; 0.04% of 91,000 active; P34913; AID 717; purified human sEH enzymatic activity, activator screen; in the data active = activation above about 37%
Target sequence (P34913 whole entry, looked up): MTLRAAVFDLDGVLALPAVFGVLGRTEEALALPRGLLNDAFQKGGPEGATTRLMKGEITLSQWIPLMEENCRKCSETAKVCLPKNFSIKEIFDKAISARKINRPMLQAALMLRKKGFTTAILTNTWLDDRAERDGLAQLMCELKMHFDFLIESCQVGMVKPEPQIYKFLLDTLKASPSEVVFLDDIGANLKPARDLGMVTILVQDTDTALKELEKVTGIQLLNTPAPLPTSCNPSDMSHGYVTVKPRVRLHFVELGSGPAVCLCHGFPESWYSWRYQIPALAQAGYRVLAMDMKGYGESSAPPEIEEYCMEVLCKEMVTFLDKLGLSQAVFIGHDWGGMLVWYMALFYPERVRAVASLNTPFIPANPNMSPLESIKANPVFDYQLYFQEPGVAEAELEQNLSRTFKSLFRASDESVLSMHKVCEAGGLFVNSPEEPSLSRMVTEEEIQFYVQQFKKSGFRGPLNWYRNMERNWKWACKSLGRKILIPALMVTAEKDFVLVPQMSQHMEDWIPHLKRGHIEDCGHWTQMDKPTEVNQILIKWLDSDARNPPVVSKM
CYP2C19 inh: inhibitors of human CYP2C19; inhibition, % at 5 µM; 21% of 96,000 active; CYP2C19 Supersomes, luciferin-H EGE luminescence, 30 min;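 active = CYP2C19 inhibition above a set limit at 5 µM in the primary screen, cut at about 50% in these data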;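 note: plate controls were negative control wells for no effect and 2.5 mM tranylcypromine positive control for full effect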
sEH inhibitor: blocks human soluble epoxide hydrolase activity | P34913 | recombinant human sEH enzymatic activity assay | inhibition, % at 2 µM | 0.34% of 91,000 active; in the data active = inhibition above about 80%
CYP2C9 activ: activators of human CYP2C9. recombinant CYP2C9, luciferin-H conversion, luminescence; stronger effect = higher value; factor 1 = untreated enzyme, 0 = blocked. activation factor at 5 µM. 1.4% of 96,000 active;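 active = activation factor of 2 or more for CYP2C9 at a 5 µM dose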;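 note: 0 = sulfaphenazole-blocked wells and 1 = vehicle-only wells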
CYP2C9 inh: inhibitors of human CYP2C9; inhibition, % at 5 µM; CYP2C9 Supersomes, luciferin-H conversion, luminescence; P11712; 20% of 96,000 active;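 active = blocking of liver enzyme CYP2C9 beyond about 50% at 5 µM, limit read from the data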
* hit, by the source's call; nt = no result shown.

SMILES	CYP2C19 activ	sEH act	CYP2C19 inh	sEH inhibitor	CYP2C9 activ	CYP2C9 inh
CCc1cc(C)cc(OCCNC(=O)c2ncn[nH]2)c1	0.5	10	49	-5	1.7	-66
CCCC(=O)Nc1ccccc1NC(=O)c1cc(OC)c(OC)c(OC)c1	1	2	1	-2	0.3	71*
CC(C)(C)c1ccc(OC(=O)Cn2c(C(F)(F)F)nc3ccccc32)cc1	0.9	-4	9	5	0.8	16
CCC(=O)N1CCc2cc(S(=O)(=O)NCCCN(CC)Cc3ccccc3)ccc21	0.9	-5	6	6	1	4
Cc1ccc(Cn2nc(C)c(NC(=O)C3(C)CC3(Br)Br)c2C)cc1 (configuration not stated)	nt	10	nt	-10	nt	nt
COc1cccc(C(=O)CN2CCN(S(=O)(=O)c3ccc(Br)cc3)CC2)c1	0.8	15	21	-18	1	4
O=C(Nc1ccccc1)N(CCCN1CCOCC1)Cc1ccccc1F	0.9	5	13	-6	0.8	25
COCC(=O)N(Cc1cc2cc(OC)ccc2[nH]c1=O)c1ccc(C)cc1	0.6	12	36	-14	0.4	59*
CCCCC(=O)Nc1ccc(C(=O)NCc2ccncc2)cc1	0.4	-8	63*	9	0.3	70*
CCOC(=O)/C(C(C)=O)=C1\OC(=O)c2ccccc21	0.8	-5	20	5	0.4	58*
Cn1nc(OC(=O)Nc2ccc(Cl)cc2)cc1C(F)(F)F	0.8	-19	20	20	0.7	30
Cc1ccc(/C=N/NC(=S)NC(C)C)o1	0.5	-7	51*	9	1.1	-11
COC(=O)C1=C(C(=O)OC)SC(=C2C(=S)C(C)(C)N(C(=O)CC(C)C)c3ccccc32)S1	0.3	0	70*	-4	0.7	29
Nc1ccccc1-c1nnc(SCc2ccccc2F)[nH]c1=O	1	-10	1	11	0.6	39
CCCCCCOC(=O)c1ccccc1NC(=O)/C=C/C(=O)O	1	-9	4	13	0.8	22
CC(C)(C)c1ccc(OCCNC(=O)c2ncn[nH]2)cc1	0.2	13	75*	-13	0.5	53*
COc1cccc(C2=NOC(C(=O)NCc3cccs3)C2)c1 (configuration not stated)	0.5	10	54*	-7	0.3	68*
COc1ccccc1NC(=O)c1ccccc1SC	1	-2	5	2	3.8*	-284
c1ccc(C(c2nnnn2C2CCCC2)N2CCN(c3nc4ccccc4s3)CC2)cc1 (configuration not stated)	nt	10	nt	-10	nt	nt
O=C(Nc1cccc2ccccc12)c1ccc(OC(=S)N2CCOCC2)cc1	1.1	-88	-12	88*	1.1	-7
COc1ccc(NC(=O)CSc2nc(C)cc(C)n2)cc1	0.1	10	87*	-12	1	-3
O=C(COC(=O)CN1C(=O)c2ccccc2C1=O)Nc1ccc(S(=O)(=O)N2CCCC2)cc1	1.1	-16	-5	15	0.6	36
CCOC(=O)c1cc2occc2n1Cc1c(F)cccc1Cl	1.2	3	-16	-1	1	-5
Cc1ccccc1NC(=O)Cn1c(C)nc2ccc(NC(=O)C3CC3)cc2c1=O	0.9	-13	5	12	0.6	36
CCOC(=O)CC1C(=O)NC2CCCCC2N1C(=O)Nc1ccc(Cl)cc1 (configuration not stated)	0.7	6	31	-5	0.7	31
SMILES	CYP2C19 activ	sEH act	CYP2C19 inh	sEH inhibitor	CYP2C9 activ	CYP2C9 inh
Cc1nn(-c2cc(C)c3ccccc3n2)c2c1CCC2	0.8	13	24	-11	0.9	10
O=C(CSc1nccc(-c2ccc(Br)cc2)n1)NCCc1ccccc1	0.4	nt	62*	nt	0.5	47
NC(=O)c1ccccc1NC(=O)/C=C/C(=O)O	0.9	-14	7	17	1	2
COc1ccc(-n2c(SC)nnc2-c2c[nH]c3ccccc23)cc1	1	nt	-3	nt	0.9	8
C=CCn1c(Cc2nc3ccc(Cl)cc3[nH]2)n[nH]c1=S	0	-12	98*	15	0.7	32
CCc1c(C)nc2ncnn2c1Nc1ccc(C)c(C)c1	nt	-3	nt	6	nt	nt
CC1(C)CC(=O)C2=C(C1)N(c1ccccc1)C(=O)CC2c1ccsc1 (configuration not stated)	0.1	nt	88*	nt	0.7	26
Cn1cnnc1SC1CCCCC1NS(=O)(=O)c1ccccc1 (configuration not stated)	0.8	13	18	-12	0.9	14
Cc1cc(N2CCC(C(N)=O)CC2)nc(-c2ccccc2)n1	1.1	24	-6	-22	0.5	53*
COc1cccc(C(=O)/C=C/Nc2ccc(S(=O)(=O)Nc3cccc(C(C)=O)c3)cc2)c1	0.7	-3	34	4	0.2	78*
CCn1c(CC(=O)Nc2cccc(OC)c2)nnc1SCC(=O)N1CCN(c2ccccc2)CC1	0.6	15	42	-9	0.4	59*
CCOC(=O)c1c(NC(=O)CSc2n[nH]c(-c3ccco3)n2)sc(C)c1C	0.6	4	37	0	0.1	88*
COc1cc(CO)cc(Br)c1OCc1cccnc1	0.2	nt	80*	nt	2.1*	-109
CN(C)C(=O)N1CCC(C(=O)NCc2cccs2)CC1	1.1	nt	-12	nt	1.2	-20
COCCCNS(=O)(=O)c1ccc(S(=O)(=O)N2CCCC2)cc1	0.7	19	29	-17	0.6	44
Cc1ccc(-c2ccc(/C=N/c3ncn[nH]3)o2)cc1Cl	1	-2	-4	7	1.1	-13
CCn1c(C2CC(=O)N(c3ccc(C)c(C)c3)C2)nc2ccccc21 (configuration not stated)	0.5	nt	53*	nt	0.7	31
Cc1cc2cc(CNC(=O)c3ccc(S(=O)(=O)N4CCCCC4)cc3)ccc2n1C	0.8	-42	16	41	0.7	26
Cc1ccc2c(c1)N(C(=O)NC1CCCCC1)C(C)(C)CC2C (configuration not stated)	0.3	-44	72*	43	0.7	33
CCOc1ccc(Cc2c(Cl)nc(N)nc2Cl)cc1	0.5	2	53*	-1	1	-4
CCOC(=O)Nc1sc(C(=O)N(CC)CC)c(C)c1C(=O)OCC	0.5	-2	50	6	0.3	69*
Cc1ccc(-n2nc(C)c3c2OC(N)=C(C#N)C3c2ccc(C)o2)cc1 (configuration not stated)	nt	-2	nt	5	nt	nt
